Unmarked numbers belong to inactive results. Active and inactive are the calls of the source. Cut-off read from the data, not from the text of the source: active = fold change permeability below about 0.7 or above about 1.3; inactive = in between.

This assay can be described thus: compounds altering in vitro BBB leakiness – cell-based, FITC-avidin fluorescence, HTS, primary screen (AID 1963498). Note: test concentration not given here. To be noted: brain endothelial barrier, actives lie on both sides.
Take `COc1cc(-c2cc(-c3ccc(N4CCNCC4)cc3)cnc2C)cc(OC)c1OC`: the fold change permeability is 1.2.

Turning to `OC(CCN1CCCCC1)(c1ccccc1)C1CC2C=CC1C2` (centres undefined), the fold change permeability was 1.1.

Regarding `O=C(C1CCCCC1)N1CC(=O)N2CCc3ccccc3C2C1` (centres undefined), the fold change permeability was 1.2.

With `O=C(O)CCC(C(=O)O)N1C(=O)c2ccccc2C1=O` (centres undefined), the fold change permeability is 1.

For `CC1(C)CCC=[N+]1[O-]`, the fold change permeability was 0.9.

`COc1cccc(OC)c1OCCNCC1CSc2ccccc2O1` (centres undefined): the fold change permeability was 1.1.

Turning to `CCN(CC)S(=O)(=O)Nc1cccc(-c2ccc3c(NC(=O)C4CC4)n[nH]c3c2)c1`, the fold change permeability is 1.6 (active).

For the compound `O=c1[nH]c2ccccc2c2ccccc12`, the fold change permeability was 1.

For `CCCCc1ncc(/C=C(\Cc2cccs2)C(=O)O)n1Cc1ccc(C(=O)O)cc1`, the fold change permeability was 0.9.

Turning to `CN(C)CCC=C1c2ccccc2CCc2ccccc21`, the fold change permeability is 1.1.

Turning to `OC[C@H]1NC[C@H](O)[C@@H](O)[C@@H]1O`, the fold change permeability was 1.1.

Turning to `N#Cc1c(N2C[C@@H]3NCCO[C@H]3C2)c(F)cc2c(=O)c(C(=O)O)cn(C3CC3)c12`, the fold change permeability is 0.9.

In the case of `CC(C)C[C@H](C(=O)O)c1cc(-c2ccc(C(F)(F)F)cc2)cc(-c2ccc(C(F)(F)F)cc2)c1`, the fold change permeability is 0.9.

Regarding `CC(=O)[C@H]1CCC2C3CC=C4C[C@@H](OS(=O)(=O)O)CC[C@]4(C)C3CC[C@@]21C` (some centres undefined), the fold change permeability is 1.

For the compound `CC(C)C(=O)Nc1ccc([N+](=O)[O-])c(C(F)(F)F)c1`, the fold change permeability is 1.2.

As for `O=C(O)C1=CCCNC1`, the fold change permeability was 1.

Consider `NCCCNCCSP(=O)(O)O`, for which the fold change permeability was 0.9.

As to `Fc1ccc([C@@H]2CCNC[C@H]2COc2ccc3c(c2)OCO3)cc1`, the fold change permeability is 1.2.

As to `Cc1ccc(C(=O)Nc2cnc(N3CCC(C(N)=O)(N4CCCCC4)CC3)c(C(=O)O)c2)cc1`, the fold change permeability is 1.

Consider `COCCNC(=O)COc1ccc(OCCNC[C@H](O)COc2ccccc2)cc1`, for which the fold change permeability was 1.

Consider `NC(=O)c1ccc(OCCCN2C[C@H]3CCC[C@H]3C2)cc1`, for which the fold change permeability is 0.8.

As for `COc1ccc2[nH]c([S@@](=O)Cc3ncc(C)c(OC)c3C)nc2c1`, the fold change permeability is 0.9.

Consider `COc1cc(/C=C/C(=O)N2CCC=CC2=O)cc(OC)c1OC`, for which the fold change permeability is 1.

Turning to `CCN(CC)CC#CCOC(=O)C(O)(c1ccccc1)C1CCCCC1` (centres undefined), the fold change permeability was 1.3 (active).

With `O=C(c1ccc2c(c1)OCCO2)N1CCCCC1`, the fold change permeability was 1.2.

`C[C@]12CC[C@@H]3c4ccc(O)cc4CC[C@H]3[C@@H]1CC[C@@H]2O`: the fold change permeability is 1.

Take `N#CSCC(=O)c1ccc(O)c(O)c1`: the fold change permeability is 1.1.

Consider `CNC(=O)Oc1ccc2c(c1)[C@]1(C)CCN(C)[C@@H]1N2C`, for which the fold change permeability is 0.8.

On to `C=CC(N)CCC(=O)O` (centres undefined), for which the fold change permeability was 1.5 (active).

Take `O=C1Nc2nc(-c3c(O)cccc3OCC3CC3)cc([C@@H]3CCCNC3)c2CO1`: the fold change permeability is 1.6 (active).

In the case of `COc1ccc2c(c1)c(CC(=O)O)c(C)n2Cc1ccc(Cl)cc1`, the fold change permeability is 1.

`C[C@]12CC[C@@H]3c4ccc(O)cc4CC[C@H]3[C@@H]1[C@@H](O)[C@@H](O)[C@@H]2O`: the fold change permeability was 0.8.

Turning to `O=c1[nH]ccc2c(O)cccc12`, the fold change permeability is 2.2 (active).

In the case of `C[C@]12CCC(=O)C=C1C=C[C@@H]1[C@@H]2CC[C@@]2(C)[C@H]1CC[C@@]21CCC(=O)O1`, the fold change permeability is 1.1.

In the case of `O=C(Cc1ccccc1)Nc1nnc(CCSCCc2nnc(NC(=O)Cc3ccccc3)s2)s1`, the fold change permeability was 1.5 (active).

For `COc1ccc2[nH]cc(CCNC(C)=O)c2c1`, the fold change permeability was 0.8.

Turning to `O=C(NCc1cccnc1)c1ccc([N+](=O)[O-])o1`, the fold change permeability is 1.

As to `COc1nc(C)cnc1NS(=O)(=O)c1cccnc1-c1ccc(-c2nnco2)cc1`, the fold change permeability was 1.4 (active).

Take `CO/N=C(\C(=O)N[C@@H]1C(=O)N2C(C(=O)O)=C(COC(C)=O)CS[C@H]12)c1csc(N)n1` (stereo in doubt): the fold change permeability is 0.8.

For the origin of these results see PubChem BioAssay.
